Reference: PubChem BioAssay
Values joined by “and” are separate entries in the source; they are usually repeats but may differ in a detail not shown here. Identical values can stand only once. Some structures have more than one record in an assay (separate samples or runs), and their calls can disagree. Active and inactive are the calls of the source.

Experiments:
[1] = optical density shifts of acrAB sulA E. coli – strain DRC41, OD650, 48 h, E. coli filamentation inducer project, primary screen (AID 1152); conditions: higher = more signal, called active from +8 up or from −8 down;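 note: E. coli MC1000 strain DRC41 lacking acrAB efflux pump and sulA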
[2] = probe aLefty1 binding on compound microarray – biochemical, small-molecule microarray, 635/667 nm fluorescence, primary screen (AID 1153); conditions: higher = more signal;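 note: score merges spot fluorescence with signal-to-noise ratio from the scanned slide images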
[3] = plasmodial surface anion channel blockers, osmotic lysis – cell-based, P. falciparum Indochina, OD700, 1 h, primary screen (AID 1154); conditions: P. falciparum Indochina infected RBC osmotic lysis, higher = more signal, called active from +8 up or from −8 down
[4] = plasmodial surface anion channel blockers, osmotic lysis – cell-based, P. falciparum Indochina, OD700, 2 h, primary screen (AID 1155);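 note: lysis reports solute entry through the parasite surface anion channel PSAC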; conditions: P. falciparum Indochina infected erythrocytes, higher = more signal, called active from +8 up or from −8 down
[5] = changes in parasitized red cell lysis, either direction – P. falciparum Indochina, OD700, 3 h, PSAC antagonist project, primary screen (AID 1156); conditions: P. falciparum-infected erythrocytes, osmotic lysis, higher = more signal, called active from +8 up or from −8 down
[6] = plasmodial surface anion channel blockers, osmotic lysis – cell-based, P. falciparum Indochina, OD700, 18 h, primary screen (AID 1157); conditions: P. falciparum Indochina infected erythrocytes, osmotic lysis OD700, 18 h; higher = more signal, called active from +8 up or from −8 down
[7] = S6 kinase pathway phospho-S6 level changes – cell-based, A549, cytoblot, luminescence, serum-stimulated, primary screen (AID 1158); conditions: 5 h, higher = more signal;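 note: serum-stimulated A549 lung adenocarcinoma cells; signal is phosphorylated S6 detected by cytoblot immunostaining with HRP secondary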
[8] = biological target: NADPH oxidase 2 (Homo sapiens) (UniProt P04839); test: compounds shifting NOX2 Amplex Red fluorescence – cell-based, HEK293-NOX2, PMA-stimulated, NOX inhibitor project, primary screen (AID 1159); conditions: 45 min, higher = more signal, called active from +8 up or from −8 down; note: test concentration not given here
[9] = biological target: NADPH oxidase 4 (Homo sapiens) (UniProt Q9NPH5); test: compounds shifting NOX4 Amplex Red fluorescence – cell-based, HEK293-NOX4, tetracycline-induced, NOX inhibitor project, primary screen (AID 1160); conditions: HEK293-NOX4, Amplex Red H2O2 fluorescence, 45 min; higher = more signal, called active from +8 up or from −8 down
[10] = biological target: NADPH oxidase 5 (Homo sapiens) (UniProt Q96PH1); test: compounds shifting NOX5 Amplex Red fluorescence – cell-based, HEK293-NOX5, NOX inhibitor project, primary screen (AID 1161); conditions: HEK293-NOX5, ionomycin, 45 min, higher = more signal
[11] = compound effects on lung adenocarcinoma cell viability – A549, calcein-AM fluorescence, 48 h, basal, profiling panel (AID 1162); conditions: higher = more signal; note: test concentration not given here
[12] = compound effects on differentiated 3T3-L1 adipocyte viability – cell-based, 3T3-L1 adipocytes, calcein-AM fluorescence, 48 h, basal, profiling panel (AID 1163); conditions: 3T3-L1 adipocytes viability, higher = more signal; note: test concentration not given here
[13] = compound effects on hepatocellular carcinoma cell viability – HepG2, calcein-AM fluorescence, 48 h, basal, profiling panel (AID 1164); conditions: higher = more signal; note: test concentration not given here
[14] = compound effects on multiple myeloma cell viability – MM1S, calcein-AM fluorescence, 48 h, basal, profiling panel (AID 1165); conditions: higher = more signal; note: test concentration not given here
[15] = calcein-AM signal in unstimulated myeloma cells – cell-based, calcein-AM fluorescence, 48 h, PK04 Diversity Set, profiling panel (AID 1166); conditions: RPMI8226 myeloma viability, higher = more signal;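 note: cells grown under basal conditions without added stimulus; test concentration not given here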
[16] = JC-1 mitochondrial signal, unstimulated HepG2 cells – cell-based, JC-1 fluorescence, 24 h, 100 nL compound, profiling panel (AID 1167); conditions: HepG2 mitochondrial potential, higher = more signal; note: test concentration not given here
[17] = JC-1 mitochondrial signal, unstimulated adipocytes – cell-based, JC-1 fluorescence, 3T3-L1 adipocytes, 24 h, 100 nL compound, profiling panel (AID 1168); conditions: JC-1 mitochondrial fluorescence, higher = more signal, called active from +8 up or from −8 down; note: test concentration not given here
[18] = JC-1 mitochondrial signal, unstimulated myeloma cells – cell-based, JC-1 fluorescence, RPMI8226, 24 h, 100 nL compound, profiling panel (AID 1169); conditions: JC-1 mitochondrial potential fluorescence, higher = more signal; note: test concentration not given here
[19] = JC-1 mitochondrial signal, unstimulated MM1S myeloma – cell-based, JC-1 fluorescence, 24 h, 100 nL compound, profiling panel (AID 1170); conditions: MM1S mitochondrial potential, higher = more signal; note: test concentration not given here
[20] = resazurin metabolic signal in A549 cells – cell-based, resazurin fluorescence, 24 h, PK04 Diversity Set, profiling panel (AID 1171); conditions: A549 viability, higher = more signal, called active from +8 up or from −8 down; note: test concentration not given here

Chain of NADPH oxidase 5 (Homo sapiens) (Q96PH1 whole entry, looked up): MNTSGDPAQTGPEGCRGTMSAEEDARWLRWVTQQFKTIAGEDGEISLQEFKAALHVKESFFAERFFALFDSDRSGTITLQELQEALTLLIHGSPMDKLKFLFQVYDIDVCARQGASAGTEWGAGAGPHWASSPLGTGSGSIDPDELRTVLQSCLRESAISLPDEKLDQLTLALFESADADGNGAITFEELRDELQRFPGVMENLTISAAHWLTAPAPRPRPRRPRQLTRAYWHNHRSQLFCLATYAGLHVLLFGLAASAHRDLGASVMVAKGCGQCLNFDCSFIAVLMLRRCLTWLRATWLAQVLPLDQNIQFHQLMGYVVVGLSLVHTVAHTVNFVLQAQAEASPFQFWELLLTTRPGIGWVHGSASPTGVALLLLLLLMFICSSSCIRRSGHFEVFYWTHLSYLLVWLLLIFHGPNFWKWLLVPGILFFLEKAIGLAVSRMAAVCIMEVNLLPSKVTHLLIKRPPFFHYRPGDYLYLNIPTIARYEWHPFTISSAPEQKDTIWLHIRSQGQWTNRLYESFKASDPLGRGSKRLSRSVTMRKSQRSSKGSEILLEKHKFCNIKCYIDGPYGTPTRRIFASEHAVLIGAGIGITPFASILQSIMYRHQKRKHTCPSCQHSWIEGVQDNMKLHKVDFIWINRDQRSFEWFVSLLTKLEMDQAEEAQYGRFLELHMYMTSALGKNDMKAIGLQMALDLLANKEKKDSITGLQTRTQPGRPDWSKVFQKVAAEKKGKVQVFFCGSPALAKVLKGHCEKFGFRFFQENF
Chain of NADPH oxidase 2 (Homo sapiens) (P04839 whole entry, looked up): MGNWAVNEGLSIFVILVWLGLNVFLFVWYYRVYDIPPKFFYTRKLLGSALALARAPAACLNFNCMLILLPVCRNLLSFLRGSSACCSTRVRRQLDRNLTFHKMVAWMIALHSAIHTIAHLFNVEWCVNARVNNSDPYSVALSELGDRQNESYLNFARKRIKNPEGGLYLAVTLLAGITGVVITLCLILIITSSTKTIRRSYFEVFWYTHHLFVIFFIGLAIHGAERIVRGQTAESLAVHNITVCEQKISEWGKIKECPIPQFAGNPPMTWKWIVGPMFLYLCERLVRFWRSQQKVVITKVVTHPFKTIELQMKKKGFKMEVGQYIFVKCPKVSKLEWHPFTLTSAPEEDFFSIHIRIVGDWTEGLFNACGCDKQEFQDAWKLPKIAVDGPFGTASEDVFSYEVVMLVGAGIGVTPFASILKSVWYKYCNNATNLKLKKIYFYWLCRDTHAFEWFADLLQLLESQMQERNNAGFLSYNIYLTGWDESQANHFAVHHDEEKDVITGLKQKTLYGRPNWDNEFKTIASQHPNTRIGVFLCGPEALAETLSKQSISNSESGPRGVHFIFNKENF
Chain of NADPH oxidase 4 (Homo sapiens) (Q9NPH5 whole entry, looked up): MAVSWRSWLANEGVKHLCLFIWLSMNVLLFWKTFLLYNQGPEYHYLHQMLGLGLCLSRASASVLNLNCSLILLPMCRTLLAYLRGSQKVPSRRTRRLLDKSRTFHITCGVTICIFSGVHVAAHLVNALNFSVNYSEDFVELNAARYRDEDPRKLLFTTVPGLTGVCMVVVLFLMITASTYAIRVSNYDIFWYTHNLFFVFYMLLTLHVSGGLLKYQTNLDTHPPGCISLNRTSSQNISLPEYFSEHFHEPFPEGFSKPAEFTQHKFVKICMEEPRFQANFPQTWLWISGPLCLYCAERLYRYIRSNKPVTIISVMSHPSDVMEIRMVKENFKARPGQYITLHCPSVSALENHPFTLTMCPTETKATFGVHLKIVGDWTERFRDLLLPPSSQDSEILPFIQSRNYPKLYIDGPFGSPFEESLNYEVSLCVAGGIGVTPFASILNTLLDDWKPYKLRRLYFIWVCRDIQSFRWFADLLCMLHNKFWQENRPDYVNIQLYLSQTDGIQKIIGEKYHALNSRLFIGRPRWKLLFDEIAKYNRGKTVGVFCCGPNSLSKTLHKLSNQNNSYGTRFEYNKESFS

Compound | z-score [1] | composite z-score [2] | z-score [3] | z-score [4] | z-score [5] | z-score [6] | z-score [7] | z-score [8] | z-score [9] | z-score [10] | z-score [11] | z-score [12] | z-score [13] | z-score [14] | z-score [15] | z-score [16] | z-score [17] | z-score [18] | z-score [19] | z-score [20]
COC(=O)CC=C[C@@H](C)[C@@H](CO)NS(=O)(=O)c1ccc(C)cc1 | -0.242 (inactive) and 0.0668 (inactive) | -0.0971 and -0.148 | -0.577 (inactive) and 5.54 (inactive) | -0.08 (inactive) and 1.47 (inactive) | 0.245 (inactive) and 0.644 (inactive) | -0.145 (inactive) and 1.05 (inactive) | -0.244 and 0.392 | -0.132 (inactive) and 0.154 (inactive) | -0.00804 (inactive) and 0.453 (inactive) | -0.00181 and 0.301 | -0.188 and 0.816 | -0.466 and -0.0209 | -0.252 and 0.461 | -0.243 and 0.811 | -0.101 and 0.667 | -0.328 and 0.817 | -0.0819 (inactive) and -0.161 (inactive) | -0.827 and 0.601 | -0.0943 and -0.285 | 0.827 (inactive) and -0.832 (inactive)
C=C[C@@H](C)[C@@H](O)c1ccc(OCCO)cc1 | 0.155 (inactive) and 1.8 (inactive) | -0.237 and -0.102 | 1.23 (inactive) and 0.481 (inactive) | 0.568 (inactive) and -0.311 (inactive) | 0.321 (inactive) and -0.929 (inactive) | 0.281 (inactive) and -0.873 (inactive) | 0.0021 and 0.856 | -0.228 (inactive) and -0.985 (inactive) | -0.115 (inactive) and -0.247 (inactive) | -0.0389 and -0.521 | -0.61 and 0.227 | 0.513 and 0.464 | -0.976 and 0.692 | 0.958 and -0.872 | -0.754 and 0.96 | 0.299 and 1.09 | -0.82 (inactive) and -0.165 (inactive) | -0.0815 and 0.346 | 0.287 and -0.925 | 0.175 (inactive) and -0.652 (inactive)
CC[C@@H]1C(Sc2ccccc2)C(C(=O)O)[C@H](c2ccc(C)cc2)N1S(=O)(=O)c1ccc(C)cc1 (stereo not given in full) | -1.08 (inactive) and -0.135 (inactive) | 0.417 and -0.214 | 0.519 (inactive) and -0.178 (inactive) | 0.677 (inactive) and -0.514 (inactive) | -0.0111 (inactive) and -0.657 (inactive) | 0.683 (inactive) and -2.21 (inactive) | -0.473 and 0.388 | 0.668 (inactive) and 0.333 (inactive) | 0.464 (inactive) and 0.356 (inactive) | 2.07 and 0.173 | 0.0996 and 0.624 | -0.505 and 0.311 | 0.364 and 0.126 | 0.702 and 1.11 | -0.528 and -0.148 | -0.446 and 0.366 | 0.164 (inactive) and 0.619 (inactive) | 0.296 and -0.369 | -0.152 and -0.291 | -0.631 (inactive) and -1.02 (inactive)
CCCC[C@@H]1CN2[C@@H](CC[C@@H](C)[C@@H]2c2ccc(Br)cc2)C(=O)O1 | -0.247 (inactive) and -1.23 (inactive) | -0.0601 and -0.0141 | 0.952 (inactive) and 1.74 (inactive) | -0.255 (inactive) and 0.94 (inactive) | 0.0015 (inactive) and -0.273 (inactive) | 0.367 (inactive) and 0.443 (inactive) | -1.02 and -0.612 | 1.18 (inactive) and -0.0488 (inactive) | 0.883 (inactive) and 0.821 (inactive) | 0.637 and 0.0426 | 0.761 and 1.06 | -0.857 and -0.567 | 0.537 and -0.336 | -1.1 and 0.516 | 0.309 and -0.616 | -0.48 and 0.127 | -0.136 (inactive) and -1.09 (inactive) | 0.266 and -0.0989 | 0.0213 and -0.396 | -0.335 (inactive) and -0.178 (inactive)
CC(C)N1CC=CC23O[C@@H]4C=CCCOC(=O)C4[C@H]2C(=O)N(C(C)CO)[C@@H]3C1=O (stereo not given in full) | 2.39 (inactive) and 2.01 (inactive) | 0.0004 and -0.147 | 0.339 (inactive) and 1.47 (inactive) | -0.917 (inactive) and -0.564 (inactive) | -0.0544 (inactive) and 0.331 (inactive) | -1.54 (inactive) and -0.97 (inactive) | 0.22 and -0.109 | 1.94 (inactive) and 1.59 (inactive) | 0.808 (inactive) and 0.594 (inactive) | 2.17 and 1.76 | -0.507 and 0.287 | 1.61 and 1.45 | -0.658 and -0.153 | 1.24 and 0.914 | 0.264 and 0.678 | 0.534 and 0.979 | 1.21 (inactive) and 1.41 (inactive) | 0.0803 and 0.664 | 1.69 and 1.02 | 0.0618 (inactive) and 0.502 (inactive)
CCOC(=O)c1ccc(NC(=O)O[C@H]2[C@H](OC(=O)Nc3ccccc3)[C@H](OC(=O)Nc3ccccc3)[C@@H](OC)O[C@@H]2CO)cc1 | 0.473 (inactive) and -0.33 (inactive) | 0.416 and 0.344 | 14.6 (active) and 24.1 (active) | 2.63 (inactive) and 11.5 (active) | 0.433 (inactive) and -0.123 (inactive) | 1.23 (inactive) and 1.89 (inactive) | -0.636 and 0.647 | -0.218 (inactive) and 1.15 (inactive) | -0.122 (inactive) and -0.312 (inactive) | -0.195 and -0.355 | -0.299 and -1.3 | 0.207 and 0.7 | -1.02 and -1.9 | -1.08 and -3.02 | -0.636 and -3.24 | -0.171 and -1.02 | 1.31 (inactive) and -0.302 (inactive) | -0.396 and -0.968 | -0.45 and -1.27 | -1.11 (inactive) and -3.2 (inactive)
